Test results from PubChem BioAssay (EPA / NIEHS).
Calls of active or inactive are those of the source. How the source made its calls: active means hit-call score of the fitted dose curve at least 0.9, where 1 is the maximum; inactive means score below 0.9.

Tests used:
Settings in all cases: mRNA level, 48 h; actives raise or lower the signal
[1] = read-out: Lipase C (LIPC), LIPC (gene 3990); assay: LTEA_HepaRG_LIPC: Life Technologies and Expression Analysis (LTEA) Assay for Lipase C (LIPC) using HepaRG (AID 2283514)
How it was run: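 LIPC expression was quantified by qRT-PCR against three housekeeping genes (ACTB, GAPDH, POLR2A). Differentiated human HepaRG cells received eight half-log doses (top 100 uM, 0.5% DMSO) in duplicate for 48 h; fitting bidirectional relative to DMSO.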

[2] = read-out: Lipoprotein lipase (LPL), LPL (gene 4023); assay: LTEA_HepaRG_LPL: Life Technologies and Expression Analysis (LTEA) Assay for Lipoprotein lipase (LPL) using HepaRG (AID 2283515)
How it was run: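 LPL transcript levels quantified by TaqMan qRT-PCR against three housekeeping genes after 48 h chemical treatment of HepaRG cells. Eight-point half-log series from 100 uM in 0.5% DMSO, tested in duplicate; bidirectional fitting versus vehicle.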

[3] = read-out: MicroRNA 122 (MIR122), gene 406906; assay: LTEA_HepaRG_MIR122: Life Technologies and Expression Analysis (LTEA) Assay for MicroRNA 122 (MIR122) using HepaRG (AID 2283516); further: the transcript read is the microRNA miR-122
How it was run: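 qRT-PCR read-out (TaqMan, Fluidigm array), normalized to three housekeeping genes; HepaRG cells dosed 48 h at 8 concentrations up to 100 uM in 0.5% DMSO, duplicate; gain or loss fitted against DMSO baseline.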

[4] = read-out: matrix metalloproteinase-10 (MMP10), MMP10 (gene 4319); assay: LTEA_HepaRG_MMP10: Life Technologies and Expression Analysis (LTEA) Assay for matrix metalloproteinase-10 (MMP10) using HepaRG (AID 2283517)
How it was run: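 Expression measured by TaqMan qRT-PCR with ACTB/GAPDH/POLR2A normalisation after 48 h chemical exposure of HepaRG cells. Eight half-log concentrations, top 100 uM, 0.5% DMSO vehicle, duplicates; gain or loss fitted against vehicle.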

[5] = read-out: matrix metalloproteinase-3 (MMP3), MMP3 (gene 4314); assay: LTEA_HepaRG_MMP3: Life Technologies and Expression Analysis (LTEA) Assay for matrix metalloproteinase-3 (MMP3) using HepaRG (AID 2283519)
How it was run: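 Fluidigm-based TaqMan qRT-PCR, normalized to ACTB, GAPDH and POLR2A and fitted bidirectionally versus 0.5% DMSO, measured transcript levels. Treatment: duplicate 48 h exposures of HepaRG cells, ~100,000/well, to eight half-log concentrations topping at 100 uM.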

[6] = read-out: Paternally Expressed 10 (PEG10), PEG10 (gene 23089); assay: LTEA_HepaRG_PEG10: Life Technologies and Expression Analysis (LTEA) Assay for Paternally Expressed 10 (PEG10) using HepaRG (AID 2283520);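 on AC50: PEG10 transcript by qRT-PCR normalised to ACTB GAPDH and POLR2A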
How it was run: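 qRT-PCR read-out: PEG10 mRNA normalised to three housekeeping genes, fitted bidirectionally against 0.5% DMSO vehicle. HepaRG cells received test chemicals for 48 h in serum-free induction medium, 8 points, top 100 uM, half-log steps.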

[7] = read-out: Protein phosphatase 2A (PPP2R4), PTPA (gene 5524); assay: LTEA_HepaRG_PPP2R4: Life Technologies and Expression Analysis (LTEA) Assay for Protein phosphatase 2A (PPP2R4) using HepaRG (AID 2283522)
How it was run: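 HepaRG, 48 h exposure, 8-pt half-log series from 100 uM, 0.5% DMSO vehicle, duplicates. Readout: PPP2R4 mRNA, Fluidigm qRT-PCR, housekeeping-normalized. Bidirectional curve fit vs DMSO baseline.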

[8] = read-out: Phosphatase and tensin (PTEN), PTEN (gene 5728); assay: LTEA_HepaRG_PTEN: Life Technologies and Expression Analysis (LTEA) Assay for Phosphatase and tensin (PTEN) using HepaRG (AID 2283523)
How it was run: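 Read-out: TaqMan qRT-PCR of PTEN transcript, normalized to three housekeeping genes, fitted in both directions against 0.5% DMSO. Differentiated human HepaRG cultures received chemicals for 48 h, eight-point half-log series topping at 100 uM.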

[9] = read-out: solute carrier (SLC22A1), SLC22A1 (gene 6580); assay: LTEA_HepaRG_SLC22A1: Life Technologies and Expression Analysis (LTEA) Assay for solute carrier (SLC22A1) using HepaRG (AID 2283524)
How it was run: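 Transcript level of SLC22A1 quantified by qRT-PCR (normalized to three housekeeping genes) after 48 h chemical exposure of HepaRG cells, eight concentrations up to 100 µM, half-log steps, 0.5% DMSO vehicle. Gain or loss relative to DMSO fitted bidirectionally.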

[10] = read-out: Pyruvate Dehydrogenase Kinase 4 (PDK4), PDK4 (gene 5166); assay: LTEA_HepaRG_PDK4: Life Technologies and Expression Analysis (LTEA) Assay for Pyruvate Dehydrogenase Kinase 4 (PDK4) using HepaRG (AID 2283525)
How it was run: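 Readout is qRT-PCR of PDK4 transcript, normalized to three housekeeping genes, with bidirectional fitting against 0.5% DMSO vehicle. Differentiated HepaRG cells were treated 48 h in serum-free induction medium, duplicate wells, eight-point half-log series topping at 100 uM.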

[11] = read-out: NAD(P)H dehydrogenase [quinone] 1 (NQO1), NQO1 (gene 1728); assay: LTEA_HepaRG_NQO1: Life Technologies and Expression Analysis (LTEA) Assay for NAD(P)H dehydrogenase [quinone] 1 (NQO1) using HepaRG (AID 2283526)
How it was run: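 qRT-PCR read-out (Fluidigm TaqMan), normalized to three housekeeping genes, after 48 h chemical exposure of HepaRG cells. Concentrations: eight points, top 100 uM, half-log steps, 0.5% DMSO vehicle. Gain or loss of signal fitted relative to DMSO.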

[12] = read-out: Nuclear factor erythroid 2-related factor 2 (Homo sapiens) (UniProt Q16236); assay: LTEA_HepaRG_NFE2L2: Life Technologies and Expression Analysis (LTEA) Assay for Nuclear factor erythroid 2-related factor 2 (NFE2L2) Transcription Factor using HepaRG (AID 2283527);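 further: TaqMan qRT-PCR transcript level normalised to ACTB GAPDH and POLR2A housekeeping genes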
How it was run: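 NFE2L2 transcript level was read by qRT-PCR (housekeeping ACTB/GAPDH/POLR2A normalisation) after 48 h chemical treatment of HepaRG in serum-free induction medium. Duplicate 8-point half-log curves, top 100 uM, 0.5% DMSO vehicle; up- or down-regulation fitted against vehicle.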

[13] = read-out: succinate dehydrogenase complex iron sulfur subunit B (SDHB), SDHB (gene 6390); assay: LTEA_HepaRG_SDHB: Life Technologies and Expression Analysis (LTEA) Assay for succinate dehydrogenase complex iron sulfur subunit B (SDHB) using HepaRG (AID 2283528)
How it was run: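 HepaRG cells (~100,000/well, plated 48 h) exposed in duplicate for 48 h in serum-free induction medium to 8-point half-log series from 100 uM in 0.5% DMSO; mRNA by qRT-PCR normalised to ACTB, GAPDH, POLR2A; bidirectional fit versus DMSO.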

[14] = read-out: Signal transducer and activator of transcription 3 (Homo sapiens) (UniProt P40763); assay: LTEA_HepaRG_STAT3: Life Technologies and Expression Analysis (LTEA) Assay for Signal transducer and activator of transcription (STAT3) using HepaRG (AID 2283529)
How it was run: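 STAT3 transcript quantified by qRT-PCR against three housekeeping genes (ACTB, GAPDH, POLR2A), fitted both directions relative to DMSO. HepaRG cultures exposed 48 h to eight half-log concentrations, top 100 uM, 0.5% DMSO, serum-free induction medium.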

[15] = read-out: solute carrier (SLCO1B1), SLCO1B1 (gene 10599); assay: LTEA_HepaRG_SLCO1B1: Life Technologies and Expression Analysis (LTEA) Assay for solute carrier (SLCO1B1) using HepaRG (AID 2283530)
How it was run: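 HepaRG, serum-free induction medium, 48 h dosing, 8-pt half-log from 100 uM, 0.5% DMSO vehicle, duplicates. Readout: SLCO1B1 mRNA, qRT-PCR, ACTB/GAPDH/POLR2A normalization; up or down fit vs DMSO.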

[16] = read-out: sulfotransferase 2A1 (SULT2A1), SULT2A1 (gene 6822); assay: LTEA_HepaRG_SULT2A1: Life Technologies and Expression Analysis (LTEA) Assay for sulfotransferase 2A1 (SULT2A1) using HepaRG (AID 2283531)
How it was run: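 Transcript levels of SULT2A1, quantified by qRT-PCR and normalized to three housekeeping genes, serve as the readout. Human HepaRG cultures receive test chemicals for 48 h at up to 100 uM in half-log steps, with 0.5% DMSO vehicle.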

[17] = read-out: Transforming Growth Factor (TGFA), TGFA (gene 7039); assay: LTEA_HepaRG_TGFA: Life Technologies and Expression Analysis (LTEA) Assay for Transforming Growth Factor (TGFA) using HepaRG (AID 2283532)
How it was run: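 TGFA transcript quantified by qRT-PCR (Fluidigm arrays) against three housekeeping genes, after 48 hours chemical treatment of HepaRG cells. Top concentration 100 uM with half-log dilutions, 8 points, duplicates, 0.5% DMSO.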

[18] = read-out: Transforming Growth Factor (TGFB1), TGFB1 (gene 7040); assay: LTEA_HepaRG_TGFB1: Life Technologies and Expression Analysis (LTEA) Assay for Transforming Growth Factor (TGFB1) Transporter using HepaRG (AID 2283533)
How it was run: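 HepaRG, 48 h post-plating, switched to serum-free induction medium; chemicals 100 uM top, half-log, 8 pts, 0.5% DMSO, dup; 48 h exposure; RNA → Fluidigm TaqMan qRT-PCR; norm ACTB/GAPDH/POLR2A; bidirectional fit vs DMSO.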

[19] = read-out: Nuclear factor NF-kappa-B p105 subunit (Homo sapiens) (UniProt P19838); assay: LTEA_HepaRG_NFKB1: Life Technologies and Expression Analysis (LTEA) Assay for Nuclear Factor Kappa B Subunit 1 (NFKB1) using HepaRG (AID 2283521)
How it was run: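 Differentiated human HepaRG cells in serum-free induction medium with 0.5% DMSO were exposed for 48 h to eight half-log concentrations, top 100 uM, in duplicate. NFKB1 mRNA measured by Fluidigm TaqMan qRT-PCR, normalised to ACTB, GAPDH and POLR2A; bidirectional fit versus DMSO.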

Measured: AC50

Chain of Nuclear factor erythroid 2-related factor 2 (Homo sapiens) (Q16236 whole entry, looked up): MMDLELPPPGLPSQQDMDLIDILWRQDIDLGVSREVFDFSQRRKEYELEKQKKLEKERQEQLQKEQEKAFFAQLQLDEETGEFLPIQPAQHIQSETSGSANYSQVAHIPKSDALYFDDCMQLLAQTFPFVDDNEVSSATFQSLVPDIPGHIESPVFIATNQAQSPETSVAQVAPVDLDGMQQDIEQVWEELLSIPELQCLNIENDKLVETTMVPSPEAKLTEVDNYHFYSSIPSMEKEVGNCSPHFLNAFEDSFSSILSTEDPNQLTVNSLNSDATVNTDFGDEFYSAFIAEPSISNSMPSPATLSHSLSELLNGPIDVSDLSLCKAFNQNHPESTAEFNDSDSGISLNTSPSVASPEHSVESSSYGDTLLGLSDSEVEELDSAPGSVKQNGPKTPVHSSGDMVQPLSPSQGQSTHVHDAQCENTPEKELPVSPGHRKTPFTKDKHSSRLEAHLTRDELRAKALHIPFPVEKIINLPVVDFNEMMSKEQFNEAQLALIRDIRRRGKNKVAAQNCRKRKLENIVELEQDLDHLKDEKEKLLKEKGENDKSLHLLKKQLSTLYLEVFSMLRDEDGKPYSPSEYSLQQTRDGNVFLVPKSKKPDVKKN
Chain of Signal transducer and activator of transcription 3 (Homo sapiens) (P40763 whole entry, looked up): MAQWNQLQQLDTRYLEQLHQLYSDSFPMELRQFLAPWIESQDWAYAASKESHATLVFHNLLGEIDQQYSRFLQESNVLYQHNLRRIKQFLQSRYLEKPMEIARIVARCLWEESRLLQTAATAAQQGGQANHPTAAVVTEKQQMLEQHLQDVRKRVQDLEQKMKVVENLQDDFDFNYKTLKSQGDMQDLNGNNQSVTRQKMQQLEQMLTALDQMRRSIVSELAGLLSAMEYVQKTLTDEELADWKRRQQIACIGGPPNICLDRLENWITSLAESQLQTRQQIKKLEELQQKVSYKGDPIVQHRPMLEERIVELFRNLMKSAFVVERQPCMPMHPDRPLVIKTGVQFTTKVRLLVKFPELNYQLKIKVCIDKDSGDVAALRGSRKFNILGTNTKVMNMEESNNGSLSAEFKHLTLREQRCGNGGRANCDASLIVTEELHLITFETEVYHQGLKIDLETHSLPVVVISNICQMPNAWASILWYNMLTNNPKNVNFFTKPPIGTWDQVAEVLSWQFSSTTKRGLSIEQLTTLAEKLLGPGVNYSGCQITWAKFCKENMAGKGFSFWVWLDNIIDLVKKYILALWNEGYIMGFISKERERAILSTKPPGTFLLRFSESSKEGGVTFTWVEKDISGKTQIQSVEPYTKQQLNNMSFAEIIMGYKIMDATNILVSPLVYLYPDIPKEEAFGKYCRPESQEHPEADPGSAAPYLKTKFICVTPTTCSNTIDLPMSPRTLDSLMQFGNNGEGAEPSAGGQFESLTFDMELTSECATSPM
Chain of Nuclear factor NF-kappa-B p105 subunit (Homo sapiens) (P19838 whole entry, looked up): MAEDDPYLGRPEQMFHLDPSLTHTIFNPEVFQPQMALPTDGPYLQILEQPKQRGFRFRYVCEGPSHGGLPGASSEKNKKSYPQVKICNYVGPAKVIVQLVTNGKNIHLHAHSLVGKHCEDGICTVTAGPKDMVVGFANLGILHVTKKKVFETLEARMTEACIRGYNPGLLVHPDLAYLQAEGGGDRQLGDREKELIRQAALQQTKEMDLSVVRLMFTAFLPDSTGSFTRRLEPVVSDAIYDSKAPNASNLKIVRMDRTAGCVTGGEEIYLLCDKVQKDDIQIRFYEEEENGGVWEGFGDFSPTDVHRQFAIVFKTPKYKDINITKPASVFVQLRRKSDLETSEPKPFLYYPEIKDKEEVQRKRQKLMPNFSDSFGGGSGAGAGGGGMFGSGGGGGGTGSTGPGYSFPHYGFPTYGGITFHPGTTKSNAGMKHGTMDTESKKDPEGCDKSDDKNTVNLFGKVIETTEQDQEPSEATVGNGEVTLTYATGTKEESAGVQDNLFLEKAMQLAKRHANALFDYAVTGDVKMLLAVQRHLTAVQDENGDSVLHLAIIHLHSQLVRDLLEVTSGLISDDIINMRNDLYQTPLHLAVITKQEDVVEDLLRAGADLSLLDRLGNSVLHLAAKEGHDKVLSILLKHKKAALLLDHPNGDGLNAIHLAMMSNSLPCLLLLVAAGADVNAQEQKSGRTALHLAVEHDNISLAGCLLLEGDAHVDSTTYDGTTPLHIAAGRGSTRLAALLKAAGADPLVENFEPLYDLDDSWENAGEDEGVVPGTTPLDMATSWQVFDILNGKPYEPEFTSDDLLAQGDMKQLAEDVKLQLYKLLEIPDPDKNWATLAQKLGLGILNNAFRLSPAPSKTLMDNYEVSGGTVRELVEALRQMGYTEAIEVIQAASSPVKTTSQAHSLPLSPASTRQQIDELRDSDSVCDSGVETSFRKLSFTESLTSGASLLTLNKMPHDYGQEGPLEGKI

OC12N=C(c3ccccc3)SC1Cc1cc(Cl)ccc12 (stereo not given)
active: [1] 17 µM | [2] 1.52 µM | [3] 12.1 µM | [4] 72.8 µM | [6] 11.8 µM | [9] 40.5 µM | [10] 8.96 µM | [14] 0.925 µM | [15] 32.9 µM | [16] 14 µM
inactive: [5] | [7] | [8] | [11] | [12] | [13] | [17] | [18]

Cc1cn([C@H]2C[C@H](N=[N+]=[N-])[C@@H](CO)O2)c(=O)[nH]c1=O
not listed: [7] | [18]
inactive: all other assays above

CCCCCCCC[Si](OCC)(OCC)OCC
inactive: all assays above

CC(C)(c1cc(Br)c(O)c(Br)c1)c1cc(Br)c(O)c(Br)c1
active: [2] 84.5 µM | [8] 72.7 µM | [9] 53.4 µM | [10] 88.9 µM | [11] 86.6 µM | [16] 91.4 µM | [17] 89.1 µM
not listed: [7] | [19]
inactive: all other assays above

CCN(Cc1cccc(S(=O)(=O)O)c1)c1ccc(C(=C2C=CC(=[N+](CC)Cc3cccc(S(=O)(=O)O)c3)C=C2)c2ccccc2S(=O)(=O)[O-])cc1
not listed: [7] | [18] | [19]
inactive: all other assays above

CCCCCCCCOC(=O)c1cc(O)c(O)c(O)c1
not listed: [19]
inactive: all other assays above
